From PubChem BioAssay (EPA / NIEHS)
Several values for one entry are separate records, joined by “and”; a condition that tells them apart may be missing. Equal entries are not always repeated. Some compounds were tested as several samples or in several runs, with calls that do not always agree. Activity calls are given as the source filed them. The calls were made as follows: active = hit-call score of the fitted dose curve at least 0.9, where 1 is the maximum; inactive = score below 0.9.

Experiments:
[1] = BSK_CASM3C_SRB: Viability Assessment in the BioMAP Diversity Plus: CASM3C Assay (AID 2283050); conditions: primary human coronary artery smooth muscle cells;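 also: total protein by SRB staining as cytotoxicity measure in parallel cultures; cells exposed to compound for 24 h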
[2] = read-out: Thrombomodulin, THBD (gene 7056); assay: BSK_CASM3C_Thrombomodulin: BioMAP Diversity Plus: CASM3C Assay for Thrombomodulin Biomarker Activity (AID 2283051); conditions: primary human coronary artery smooth muscle cells; actives raise or lower the signal;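 also: thrombomodulin protein level measured by ELISA 24 h after dosing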
[3] = read-out: Tissue Factor, F3 (gene 2152); assay: BSK_CASM3C_TissueFactor: BioMAP Diversity Plus: CASM3C Assay for Tissue Factor Biomarker Activity (AID 2283052); conditions: primary human coronary artery smooth muscle cells; actives raise or lower the signal;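 also: cell surface tissue factor protein level read by ELISA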
[4] = read-out: Interferon-gamma inducible Protein 10 (IP10), CXCL10 (gene 3627); assay: BSK_hDFCGF_IP10: BioMAP Diversity Plus: hDFCGF Assay for Interferon-gamma inducible Protein 10 (IP10) Biomarker Activity (AID 2283053); conditions: primary human foreskin fibroblasts; actives raise or lower the signal
Summary of the method: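 Chemical-treated human skin fibroblasts (primary) were sampled at 24 h for IP-10 by ELISA. Both increases and decreases relative to DMSO were scored.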

[5] = read-out: Urokinase-type plasminogen activator receptor (uPAR), PLAUR (gene 5329); assay: BSK_CASM3C_uPAR: BioMAP Diversity Plus: CASM3C Assay for Urokinase-type plasminogen activator receptor (uPAR) Biomarker Activity (AID 2283054); conditions: primary human coronary artery smooth muscle cells; actives raise or lower the signal;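 also: cell-surface uPAR protein level quantified by ELISA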
[6] = read-out: Vascular cell adhesion molecule 1 (VCAM1), VCAM1 (gene 7412); assay: BSK_CASM3C_VCAM1: BioMAP Diversity Plus: CASM3C Assay for Vascular cell adhesion molecule 1 (VCAM1) Biomarker Activity (AID 2283055); conditions: primary human coronary artery smooth muscle cells; actives raise or lower the signal;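 also: VCAM-1 protein level quantified by ELISA on the cells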
[7] = read-out: Collagen III, COL3A1 (gene 1281); assay: BSK_hDFCGF_CollagenIII: BioMAP Diversity Plus: hDFCGF Assay for Collagen III Biomarker Activity (AID 2283056); conditions: primary human foreskin fibroblasts; actives raise or lower the signal
Summary of the method: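 ELISA readout of Collagen III in human dermal (foreskin) fibroblasts, taken 24 h post-treatment. Gain or loss relative to DMSO vehicle fitted in both directions.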

[8] = read-out: Epidermal growth factor receptor (EGFR), EGFR (gene 1956); assay: BSK_hDFCGF_EGFR: BioMAP Diversity Plus: hDFCGF Assay for Epidermal growth factor receptor (EGFR) Biomarker Activity (AID 2283057); conditions: primary human foreskin fibroblasts; actives raise or lower the signal
Summary of the method: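 Cell-based multiplexed assay in primary human foreskin fibroblasts. EGFR is read by ELISA 24 h after treatment and compared with DMSO controls.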

[9] = read-out: Interleukin-8 (IL8), CXCL8 (gene 3576); assay: BSK_hDFCGF_IL8: BioMAP Diversity Plus: hDFCGF Assay for Interleukin-8 (IL8) Biomarker Activity (AID 2283058); conditions: primary human foreskin fibroblasts; actives raise or lower the signal
Summary of the method: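 IL-8 levels read by ELISA at 24 hours after dosing human skin fibroblast cultures. Parallel SRB staining assessed overt cytotoxicity, and gain or loss of signal was fitted against DMSO control.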

[10] = BSK_hDFCGF_Proliferation: Cell Proliferation Assessment in the BioMAP Diversity Plus: hDFCGF Assay (AID 2283059); conditions: primary human foreskin fibroblasts;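 also: curves fitted for both rise and fall of signal versus DMSO baseline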
Summary of the method: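 This proliferation readout used SRB total-protein staining of human foreskin fibroblasts […], normalized to DMSO with bidirectional curve fitting.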

[11] = read-out: Macrophage colony-stimulating factor (MCSF), CSF1 (gene 1435); assay: BSK_hDFCGF_MCSF: BioMAP Diversity Plus: hDFCGF Assay for Macrophage colony-stimulating factor (MCSF) Biomarker Activity (AID 2283060); conditions: primary human foreskin fibroblasts; actives raise or lower the signal
Summary of the method: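 M-CSF levels read by ELISA at 24 h post-dosing in human skin fibroblasts. Parallel cultures stained with SRB assessed cytotoxicity at the same time point; response fitted in both directions against the DMSO baseline.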

[12] = BSK_hDFCGF_SRB: Viability Assessment in the BioMAP Diversity Plus: hDFCGF Assay (AID 2283061); conditions: primary human foreskin fibroblasts;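 also: cells exposed to compound for 24 h before the read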
Summary of the method: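 Viability was read as total protein: after 10% TCA fixation, wells were stained with 0.1% sulforhodamine B and read at 560 nm. Primary human foreskin fibroblasts were dosed for 24 h, with bidirectional fitting versus DMSO.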

[13] = read-out: TIMP metallopeptidase inhibitor 1 (TIMP1), TIMP1 (gene 7076); assay: BSK_hDFCGF_TIMP1: BioMAP Diversity Plus: hDFCGF Assay for TIMP metallopeptidase inhibitor 1 (TIMP1) Biomarker Activity (AID 2283062); conditions: primary human foreskin fibroblasts; actives raise or lower the signal
Summary of the method: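 TIMP-1 measured by ELISA 24 h after chemical dosing of primary human skin fibroblasts, with gain or loss fitted relative to DMSO. Parallel SRB staining (560 nm) monitored overt cytotoxicity.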

[14] = read-out: Monokine induced gamma interferon (MIG), CXCL9 (gene 4283); assay: BSK_hDFCGF_MIG: BioMAP Diversity Plus: hDFCGF Assay for Monokine induced gamma interferon (MIG) Biomarker Activity (AID 2283063); conditions: primary human foreskin fibroblasts; actives raise or lower the signal
Summary of the method: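 Human primary foreskin fibroblasts in the hDFCGF system, exposed to test chemical for 24 h; MIG measured by ELISA. Bidirectional curve fitting against DMSO negative control as activity baseline.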

[15] = read-out: Matrix Metallopeptidase 1 (MMP1), MMP1 (gene 4312); assay: BSK_hDFCGF_MMP1: BioMAP Diversity Plus: hDFCGF Assay for Matrix Metallopeptidase 1 (MMP1) Biomarker Activity (AID 2283064); conditions: primary human foreskin fibroblasts; actives raise or lower the signal
Summary of the method: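 ELISA read-out of MMP1 from human foreskin fibroblasts (primary skin cells), 24 h post-dose. Gain or loss of signal was fitted bidirectionally versus DMSO negative control; cytotoxicity was checked by SRB in parallel cultures.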

[16] = read-out: Vascular cell adhesion molecule 1 (VCAM1), VCAM1 (gene 7412); assay: BSK_hDFCGF_VCAM1: BioMAP Diversity Plus: hDFCGF Assay for Vascular cell adhesion molecule 1 (VCAM1) Biomarker Activity (AID 2283065); conditions: primary human foreskin fibroblasts; actives raise or lower the signal;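 as to AC50: VCAM-1 protein level quantified by ELISA after 24 h chemical exposure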
Summary of the method: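 ELISA readout of VCAM-1 on human dermal fibroblast primary cultures, 24 h after chemical exposure. Gain or loss of signal fitted in both directions against DMSO baseline.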

[17] = read-out: Plasminogen activator inhibitor-1 (PAI1), SERPINE1 (gene 5054); assay: BSK_hDFCGF_PAI1: BioMAP Diversity Plus: hDFCGF Assay for Plasminogen activator inhibitor-1 (PAI1) Biomarker Activity (AID 2283066); conditions: primary human foreskin fibroblasts; actives raise or lower the signal
Summary of the method: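 Human skin fibroblast cultures receive chemical for 24 h before PAI-1 is measured by ELISA; signal changes are fitted bidirectionally against DMSO-treated wells.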

[18] = read-out: Intercellular Adhesion Molecule 1 (ICAM1), ICAM1 (gene 3383); assay: BSK_KF3CT_ICAM1: BioMAP Diversity Plus: KF3CT Assay for Intercellular Adhesion Molecule 1 (ICAM1) Biomarker Activity (AID 2283067); conditions: primary human keratinocytes with fibroblasts; actives raise or lower the signal
Summary of the method: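 Cell-surface ICAM-1 was measured by ELISA 24 h after dosing primary human skin keratinocytes co-cultured with fibroblasts. Parallel SRB staining tracked overt cytotoxicity. Gain or loss of signal was fitted relative to DMSO.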

[19] = BSK_KF3CT_SRB: Viability Assessment in the BioMAP Diversity Plus: KF3CT Assay (AID 2283069); conditions: primary human keratinocytes with fibroblasts;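 also: total protein by sulforhodamine B staining as a cytotoxicity measure; read 24 h after compound addition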
Summary of the method: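 SRB read-out at 560 nm (0.1% stain, TCA-fixed cells) gauges overt cytotoxicity in a human skin keratinocyte–fibroblast co-culture 24 h post-dosing. Signal change was fitted bidirectionally relative to DMSO control.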

[20] = read-out: Interferon-gamma inducible Protein 10 (IP10), CXCL10 (gene 3627); assay: BSK_KF3CT_IP10: BioMAP Diversity Plus: KF3CT Assay for Interferon-gamma inducible Protein 10 (IP10) Biomarker Activity (AID 2283068); conditions: primary human keratinocytes with fibroblasts; actives raise or lower the signal
Summary of the method: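 Signal is secreted/surface IP-10 by ELISA in a human primary skin co-culture of keratinocytes and foreskin fibroblasts, taken 24 h post-dosing; DMSO served as negative control.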

Measured: AC50

O=C(N[C@H]1CN2CCC1CC2)c1cc2ccoc2cn1
not listed: [20]
inactive: all other assays above

Clc1ccc(C(Cl)(Cl)Cl)cc1
not listed: [20]
inactive: all other assays above

NS(=O)(=O)C(F)(F)C(F)(F)C(F)(F)C(F)(F)C(F)(F)C(F)(F)C(F)(F)C(F)(F)F
active: [1] 31.8 µM and 45.5 µM and 49.3 µM | [2] 26 µM and 34.6 µM and 37.3 µM | [5] 46.6 µM and 42.5 µM | [6] 11.4 µM and 16.7 µM | [7] 12.6 µM and 10.8 µM and 9.02 µM | [9] 37.5 µM and 22.2 µM and 34 µM | [10] 12.2 µM and 18.3 µM and 19.5 µM | [11] 14.8 µM and 8.52 µM and 8.29 µM | [12] 26.9 µM and 55 µM and 47.2 µM | [13] 34.4 µM and 53.2 µM and 54.7 µM | [14] 29.4 µM and 9.34 µM and 11 µM | [15] 30.7 µM and 15.3 µM and 17.5 µM | [16] 17.3 µM and 9.88 µM and 7.69 µM | [17] 27.7 µM and 15.4 µM and 21.1 µM | [18] 32 µM and 43.5 µM and 54 µM | [19] 30.1 µM and 45.6 µM and 21.4 µM
inactive: [3] | [5] | [6] | [8]

Nc1ccc(-c2ccc(N)cc2)cc1
inactive: all assays above

CCCCCCCCCc1ccc(O)cc1
inactive: [8]
active: [1] 34.1 µM | [2] 37.8 µM | [3] 28.7 µM | [4] 14.1 µM | [5] 38.2 µM | [6] 33.6 µM | [7] 9.87 µM | [9] 17.2 µM | [10] 5.93 µM | [11] 13.6 µM | [12] 15.4 µM | [13] 16.9 µM | [14] 14.9 µM | [15] 15.4 µM | [16] 13.3 µM | [17] 15.5 µM | [18] 15.1 µM | [20] 13.4 µM | [19] 14.6 µM

Cc1ccccc1[N+](=O)[O-]
inactive: all assays above

CCC(C)(CC)c1cc(NC(=O)c2c(OC)cccc2OC)on1
not listed: [4]
inactive: all other assays above

O=C(O)C(F)(F)C(F)(F)C(F)(F)C(F)(F)C(F)(F)C(F)(F)C(F)(F)C(F)(F)C(F)(F)F
active: [6] 41.3 µM and 30 µM | [7] 29.7 µM and 30 µM | [8] 7.6 µM | [9] 36.9 µM and 57.3 µM and 55.1 µM | [10] 13.5 µM and 16.5 µM and 17.1 µM | [11] 30.4 µM and 21.9 µM and 21.6 µM | [12] 28.5 µM and 48.8 µM and 49 µM | [13] 35 µM and 22.2 µM and 39.3 µM | [14] 33 µM and 36.5 µM and 37.9 µM | [15] 33.3 µM and 26.9 µM and 40.3 µM | [16] 31.2 µM and 17.9 µM and 19.4 µM | [17] 33.1 µM and 38.3 µM and 47 µM | [18] 36.7 µM and 45.8 µM and 54.9 µM | [20] 17.3 µM and 46.9 µM and 40.5 µM | [19] 33.1 µM and 50.3 µM and 50.8 µM
inactive: [1] | [2] | [3] | [5] | [6] | [8]

O=C(NC(=O)c1cc(F)c(F)cc1Cl)Nc1cc(F)ccc1N1CCC(C(=O)O)CC1
inactive: all assays above

CCCCCCCCCC[N+](C)(C)CCCCCCCCCC
active: [1] 5.43 µM | [3] 1.69 µM | [4] 2.44 µM | [5] 3.56 µM | [6] 5.15 µM | [7] 1.76 µM | [8] 1.22 µM | [9] 3.01 µM | [10] 0.154 µM | [11] 2.04 µM | [12] 1.81 µM | [13] 2 µM | [14] 2.95 µM | [15] 1.97 µM | [16] 3.39 µM | [17] 1.58 µM | [18] 10.7 µM | [19] 5.41 µM
inactive: [2]

O=C(O)C(F)(F)C(F)(F)C(F)(F)C(F)(F)C(F)(F)F
not listed: [20]
inactive: all other assays above
